Source: PubChem BioAssay (NCATS)
Results filed as inconclusive are left out. The source made the active and inactive calls. Calls follow the shape of the dose curve; as a rule, active = well fitted curve in the direction sought with a large enough effect; inconclusive = small, poorly fitted or top-dose-only effect, or another doubt; inactive = no such curve, though single readings can be large; an effect the other way counts as inactive or inconclusive. Where a SMILES comes first, the peptide text is derived from it. [ ]: non-standard residue; d: D form. ξ: configuration not given here. ξTyr(βOH) = NC(C(=O)O)C(O)c1ccc(O)cc1

Experiments:
NIH3T3 = assay: qHTS assay to identify novel small-molecules to repurpose for Merkel cell carcinoma treatment (AID 1296009); conditions: MCC and control cell lines, CellTiter-Glo viability, 72 h; at 44.8 µM (top of the series) unless noted; also: nearly all actives have a fitted effect of over 60% in size
Outline: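 Luminescence from CellTiter-Glo, read 10 min after addition at room temperature, reported viability following a 72 hr, 37 degree celsius treatment with NPC or MIPE compounds in titration; values normalized to plate controls.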

C33A = assay: Primary qHTS to identify gynecologic anti-cancer compounds using libraries of approved drugs and bioactive compounds (AID 1345084); conditions: Gynecologic cancer cell panel viability, ATPlite luminescence, 48 h; series mostly up to 57.5 µM; also: % is scaled to controls: 0 for no effect and ±100 for the full control effect; nearly all actives have a fitted effect of over 55% in size
Outline: (§1)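 Cells, 1,000 per well, were allowed to settle for 16 h at 37 C before compound addition. Five concentrations were tested for 48 h, and viability was read by ATPlite luminescence after 15 min at room temperature.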

CAOV3 = assay: as above; conditions: Gynecologic cancer cell panel viability, ATPlite luminescence, 48 h; series mostly up to 57.5 µM
Outline: as §1

CASKI = assay: as above; conditions: Gynecologic cancer cell panel viability, ATPlite luminescence, 48 h; series mostly up to 57.5 µM
Outline: as §1

Es-2 = assay: as above; conditions: Gynecologic cancer cell panel viability, ATPlite luminescence, 48 h; series mostly up to 57.5 µM
Outline: as §1

HeLa = assay: as above; conditions: Gynecologic cancer cell panel viability, ATPlite luminescence, 48 h; series mostly up to 57.5 µM
Outline: as §1

Hek293T = assay: as above; conditions: Gynecologic cancer cell panel viability, ATPlite luminescence, 48 h, control line for the selectivity index; series mostly up to 57.5 µM
Outline: as §1

JEG-3 = assay: as above; conditions: Gynecologic cancer cell panel viability, ATPlite luminescence, 48 h; series mostly up to 57.5 µM
Outline: as §1

OV90 = assay: as above; conditions: Gynecologic cancer cell panel viability, ATPlite luminescence, 48 h; series mostly up to 57.5 µM
Outline: as §1

PA-1 = assay: as above; conditions: Gynecologic cancer cell panel viability, ATPlite luminescence, 48 h; series mostly up to 57.5 µM
Outline: as §1

Tov-21-G = assay: as above; conditions: Gynecologic cancer cell panel viability, ATPlite luminescence, 48 h; series mostly up to 57.5 µM
Outline: as §1

Tov112D = assay: as above; conditions: Gynecologic cancer cell panel viability, ATPlite luminescence, 48 h; series mostly up to 57.5 µM
Outline: as §1

CC1=C[C@H](O)[C@H]2C(C)(C)CCC[C@]2(C)[C@@]1(O)CO
inactive: outcome (NIH3T3) | Potency (C33A) | Potency (CAOV3) | outcome (CASKI) | Potency (Es-2) | Potency (HeLa) | Potency (Hek293T) | Potency (JEG-3) | Potency (OV90) | Potency (PA-1) | Potency (Tov-21-G) | Potency (Tov112D)

CC1=CC[C@@]2(C)CC[C@@](O)(C(C)C)[C@@H]2[C@@H](O)C1
inactive: outcome (NIH3T3) | Potency (C33A) | Potency (CAOV3) | outcome (CASKI) | Potency (Es-2) | Potency (HeLa) | Potency (Hek293T) | Potency (JEG-3) | Potency (OV90) | Potency (PA-1) | Potency (Tov-21-G) | Potency (Tov112D)

C[C@@]1(O)[C@H](O)[C@@H](CO)O[C@H]1n1cnc2c(=O)[nH]c(N)nc21
inactive: outcome (NIH3T3) | Potency (C33A) | Potency (CAOV3) | outcome (CASKI) | Potency (Es-2) | Potency (HeLa) | Potency (Hek293T) | Potency (JEG-3) | Potency (OV90) | Potency (PA-1) | Potency (Tov-21-G) | Potency (Tov112D)

C=CC(C)(O)CCC1C(C)(O)CCC2C(C)(C)CCCC21C (stereo not drawn)
inactive: outcome (NIH3T3) | Potency (C33A) | Potency (CAOV3) | outcome (CASKI) | Potency (Es-2) | Potency (HeLa) | Potency (Hek293T) | Potency (JEG-3) | Potency (OV90) | Potency (PA-1) | Potency (Tov-21-G) | Potency (Tov112D)

CC(C)C1NC(=O)CNC(=O)C2CCCN2C(=O)C(Cc2c[nH]c3ccccc23)NC(=O)CNC(=O)C(C(O)c2ccc(O)cc2)NC(=O)CNC1=O (stereo not drawn) (cyclo(G[ξTyr(βOH)]GWPGV); configuration not given here)
inactive: outcome (NIH3T3) inactive [at 17.4 µM] | Potency (C33A) | Potency (CAOV3) | outcome (CASKI) | Potency (Es-2) | Potency (HeLa) | Potency (Hek293T) | Potency (JEG-3) | Potency (OV90) | Potency (PA-1) | Potency (Tov-21-G) | Potency (Tov112D)

COC(=O)C1=CO[C@@H](O[C@@H]2O[C@H](CO)[C@@H](O)[C@H](O)[C@H]2O)[C@@H]2C(C)CC(=O)[C@]12O (stereo partly drawn)
inactive: outcome (NIH3T3) inactive [at 17.4 µM] | Potency (C33A) | Potency (CAOV3) | outcome (CASKI) | Potency (Es-2) | Potency (HeLa) | Potency (Hek293T) | Potency (JEG-3) | Potency (OV90) | Potency (PA-1) | Potency (Tov-21-G) | Potency (Tov112D)

C=C1CCC2[C@@](C)(C(=O)O)CCC[C@@]2(C)[C@@H]1CCc1ccoc1 (stereo partly drawn)
inactive: outcome (NIH3T3) | Potency (C33A) | Potency (CAOV3) | outcome (CASKI) | Potency (Es-2) | Potency (HeLa) | Potency (Hek293T) | Potency (JEG-3) | Potency (OV90) | Potency (PA-1) | Potency (Tov-21-G) | Potency (Tov112D)

O=C(/C=C/c1ccc(O)cc1)O[C@@H]1C[C@@](O)(C(=O)O)C[C@@H](O)[C@@H]1O
inactive: outcome (NIH3T3) | Potency (C33A) | Potency (CAOV3) | outcome (CASKI) | Potency (Es-2) | Potency (HeLa) | Potency (Hek293T) | Potency (JEG-3) | Potency (OV90) | Potency (PA-1) | Potency (Tov-21-G) | Potency (Tov112D)

COC(=O)C1=CO[C@@H](O[C@@H]2O[C@H](CO)[C@@H](O)[C@H](O)[C@H]2O)[C@@H]2[C@@H](C)[C@@H](O)C(O)[C@H]12 (stereo partly drawn)
inactive: outcome (NIH3T3) inactive [at 17.4 µM] | Potency (C33A) | Potency (CAOV3) | outcome (CASKI) | Potency (Es-2) | Potency (HeLa) | Potency (Hek293T) | Potency (JEG-3) | Potency (OV90) | Potency (PA-1) | Potency (Tov-21-G) | Potency (Tov112D)

CC(C)c1ccc2c(c1)[C@H](O)CC1[C@@](C)(C(=O)O)CCC[C@]21C (stereo partly drawn)
inactive: outcome (NIH3T3) | Potency (C33A) | Potency (CAOV3) | outcome (CASKI) | Potency (Es-2) | Potency (HeLa) | Potency (Hek293T) | Potency (JEG-3) | Potency (OV90) | Potency (PA-1) | Potency (Tov-21-G) | Potency (Tov112D)

CC(=O)O[C@@H]1[C@H](O[C@@H]2O[C@H](CO)[C@@H](O)[C@H](O)[C@H]2O)[C@@H](O[C@@H]2O[C@@H](C)[C@H](O)[C@@H](O[C@@H]3O[C@H](CO)[C@@H](O)[C@H](O)[C@H]3O)[C@H]2O)[C@H](OC(=O)[C@]23CCC(C)(C)C[C@H]2C2=CCC4[C@@]5(C)C[C@H](O)[C@H](O[C@@H]6O[C@H](C(=O)O)[C@@H](O)[C@H](O)[C@H]6O)[C@@](C)(C(=O)O)C5CC[C@@]4(C)[C@]2(C)CC3)O[C@@H]1C (stereo partly drawn)
inactive: outcome (NIH3T3) inactive [at 9.27 µM] | activity change, negative = cytotoxicity (C33A) 2.77% [at 6.55 µM] | activity change, negative = cytotoxicity (CAOV3) -7.98% [at 6.55 µM] | activity change, negative = cytotoxicity (CASKI) -0.483% [at 6.55 µM] | activity change, negative = cytotoxicity (Es-2) -0.374% [at 6.55 µM] | activity change, negative = cytotoxicity (HeLa) 0.873% [at 6.55 µM] | activity change, negative = cytotoxicity (Hek293T) 0.423% [at 6.55 µM] | activity change, negative = cytotoxicity (JEG-3) 0.0867% [at 6.55 µM] | activity change, negative = cytotoxicity (OV90) 12.5% [at 6.55 µM] | activity change, negative = cytotoxicity (PA-1) 1.9% [at 6.55 µM] | activity change, negative = cytotoxicity (Tov-21-G) 0.569% [at 6.55 µM] | activity change, negative = cytotoxicity (Tov112D) 7.58% [at 6.55 µM]

COc1c(-c2ccc(O)cc2)cc(OC)c2c1oc1cc(O)c(OC3OC(CO)C(O)C3O)cc12 (stereo not drawn)
inactive: outcome (NIH3T3) inactive [at 17.4 µM] | Potency (C33A) | Potency (CAOV3) | outcome (CASKI) | Potency (Es-2) | Potency (HeLa) | Potency (Hek293T) | Potency (JEG-3) | Potency (OV90) | Potency (PA-1) | Potency (Tov-21-G) | Potency (Tov112D)

CCN1CCN(C(=O)N[C@@H](C(=O)N[C@@H]2C(=O)N3[C@@H]2SC(C)(C)[C@@H]3C(=O)O)c2ccccc2)C(=O)C1=O
inactive: outcome (NIH3T3) | Potency (C33A) | Potency (CAOV3) | outcome (CASKI) | Potency (Es-2) | Potency (HeLa) | Potency (Hek293T) | Potency (JEG-3) | Potency (OV90) | Potency (PA-1) | Potency (Tov-21-G) | Potency (Tov112D)

C=C1C2(C)CC3C4(C)C=CC(=O)OC(C)(C)C4CCC3(C)C1(C(=O)OC)C(=O)C(C)(O)C2=O (stereo not drawn)
inactive: outcome (NIH3T3) inactive [at 17.4 µM] | Potency (C33A) | Potency (CAOV3) | outcome (CASKI) | Potency (Es-2) | Potency (HeLa) | Potency (Hek293T) | Potency (JEG-3) | Potency (OV90) | Potency (PA-1) | Potency (Tov-21-G) | Potency (Tov112D)
